# Over roughly 16,000 sequences, “rpm ratio (pull-down/input)” has its median near 0.94; the highest 2% begin near 1.7. This excerpt belongs to a sample that is enriched for the highest values.
# Molecular target: T1, MBP-FoxP1dN (Mus musculus, UniProt P58462 326-579)
# T1 sequence: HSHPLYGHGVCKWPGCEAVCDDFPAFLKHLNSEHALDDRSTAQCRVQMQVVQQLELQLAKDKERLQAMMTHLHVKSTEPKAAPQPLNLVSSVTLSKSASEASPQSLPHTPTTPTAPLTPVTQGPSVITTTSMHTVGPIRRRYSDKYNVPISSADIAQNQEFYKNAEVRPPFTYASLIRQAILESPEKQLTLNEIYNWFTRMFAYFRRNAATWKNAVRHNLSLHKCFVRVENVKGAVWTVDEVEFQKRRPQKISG
# Assay: PD-seq (MBP pull-down with sequencing); 20 mM Tris-HCl pH 7.5, 100 mM NaCl, 1.5 mM MgCl2, 0.4 uM protein, 0.1 uM dsDNA library, 30 min, room temperature, amylose pull-down; high values mean tight binding
# Conditions: protein: recombinant; tags: His6-MBP; chain copies: 2; dsDNA, one strand shown
# Method in brief: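 In Tris pH 7.5 buffer with NaCl and MgCl2, 0.4 µM His6-MBP-tagged mouse FoxP3 or FoxP1 fragment lacking the N-terminus, from E. coli, met 0.1 µM Klenow-filled double-stranded degenerate DNA library for 30 min at room temperature. Three washes on amylose resin followed capture of the complexes, then proteinase K release of DNA, PCR barcoding and Illumina sequencing. Binding is taken as pooled-replicate reads-per-million enrichment of pull-down relative to input.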
row,Sequence,binding signal
1,GATGATTGTTCTCCCAGCTGATGAATTAACATAATCGAGTAAACAAATTTTCCTAATCTTTCTGTTCAAGCGCCATCTAC,1.45 RPM ratio (pull-down/input)
2,GATGATTGTTCTCCCAGCTGATGAATTATATGTATCGAGTAAACAAATTTTCCTAATCTTTCTGTTCAAGCGCCATCTAC,1.41 RPM ratio (pull-down/input)
3,GATGATTGTTCTCCCAGCTGATGAATTAAAGAGTTCGAGTAAACAAATTTTCCTAATCTTTCTGTTCAAGCGCCATCTAC,0.941 RPM ratio (pull-down/input)
4,GATGATTGTTCTCCCAGCTGATGAATTGTCAACTTCGAGTAAACAAATTTTCCTAATCTTTCTGTTCAAGCGCCATCTAC,1.31 RPM ratio (pull-down/input)
5,GATGATTGTTCTCCCAGCTGATGAATTGTATTCTTCGAGTAAACAAATTTTCCTAATCTTTCTGTTCAAGCGCCATCTAC,1.26 RPM ratio (pull-down/input)
6,GATGATTGTTCTCCCAGCTGATGAATTATGGCAATCGAGTAAACAAATTTTCCTAATCTTTCTGTTCAAGCGCCATCTAC,1.23 RPM ratio (pull-down/input)
7,GATGATTGTTCTCCCAGCTGATGAATTTCTGATGTCGAGTAAACAAATTTTCCTAATCTTTCTGTTCAAGCGCCATCTAC,1.23 RPM ratio (pull-down/input)
8,GATGATTGTTCTCCCAGCTGATGAATTTTTTACCTCGAGTAAACAAATTTTCCTAATCTTTCTGTTCAAGCGCCATCTAC,0.943 RPM ratio (pull-down/input)
9,GATGATTGTTCTCCCAGCTGATGAATTGTTAAACTCGAGTAAACAAATTTTCCTAATCTTTCTGTTCAAGCGCCATCTAC,1.1 RPM ratio (pull-down/input)
10,GATGATTGTTCTCCCAGCTGATGAATTTATTACTTCGAGTAAACAAATTTTCCTAATCTTTCTGTTCAAGCGCCATCTAC,1.29 RPM ratio (pull-down/input)
11,GATGATTGTTCTCCCAGCTGATGAATTCGTTGGGTCGAGTAAACAAATTTTCCTAATCTTTCTGTTCAAGCGCCATCTAC,0.781 RPM ratio (pull-down/input)
12,GATGATTGTTCTCCCAGCTGATGAATTTACAATATCGAGTAAACAAATTTTCCTAATCTTTCTGTTCAAGCGCCATCTAC,1.63 RPM ratio (pull-down/input)
13,GATGATTGTTCTCCCAGCTGATGAATTTTTCTTGTCGAGTAAACAAATTTTCCTAATCTTTCTGTTCAAGCGCCATCTAC,1.1 RPM ratio (pull-down/input)
14,GATGATTGTTCTCCCAGCTGATGAATTGGAAGGCTCGAGTAAACAAATTTTCCTAATCTTTCTGTTCAAGCGCCATCTAC,0.76 RPM ratio (pull-down/input)
15,GATGATTGTTCTCCCAGCTGATGAATTATCGATATCGAGTAAACAAATTTTCCTAATCTTTCTGTTCAAGCGCCATCTAC,1.08 RPM ratio (pull-down/input)
16,GATGATTGTTCTCCCAGCTGATGAATTGACCTTCTCGAGTAAACAAATTTTCCTAATCTTTCTGTTCAAGCGCCATCTAC,0.921 RPM ratio (pull-down/input)
17,GATGATTGTTCTCCCAGCTGATGAATTCAGGGGGTCGAGTAAACAAATTTTCCTAATCTTTCTGTTCAAGCGCCATCTAC,0.723 RPM ratio (pull-down/input)
18,GATGATTGTTCTCCCAGCTGATGAATTATATGAGTCGAGTAAACAAATTTTCCTAATCTTTCTGTTCAAGCGCCATCTAC,0.962 RPM ratio (pull-down/input)
19,GATGATTGTTCTCCCAGCTGATGAATTTGCTGTGTCGAGTAAACAAATTTTCCTAATCTTTCTGTTCAAGCGCCATCTAC,1.14 RPM ratio (pull-down/input)
20,GATGATTGTTCTCCCAGCTGATGAATTCTCTTTGTCGAGTAAACAAATTTTCCTAATCTTTCTGTTCAAGCGCCATCTAC,0.834 RPM ratio (pull-down/input)
21,GATGATTGTTCTCCCAGCTGATGAATTATCTACATCGAGTAAACAAATTTTCCTAATCTTTCTGTTCAAGCGCCATCTAC,1.12 RPM ratio (pull-down/input)
22,GATGATTGTTCTCCCAGCTGATGAATTTTGCATCTCGAGTAAACAAATTTTCCTAATCTTTCTGTTCAAGCGCCATCTAC,1.52 RPM ratio (pull-down/input)

row,Sequence,binding signal
1,GATGATTGTTCTCCCAGCTGATGAATTGTTGTCGTCGAGTAAACAAATTTTCCTAATCTTTCTGTTCAAGCGCCATCTAC,2.33 RPM ratio (pull-down/input)
2,GATGATTGTTCTCCCAGCTGATGAATTTGTTGTATCGAGTAAACAAATTTTCCTAATCTTTCTGTTCAAGCGCCATCTAC,2.21 RPM ratio (pull-down/input)
3,GATGATTGTTCTCCCAGCTGATGAATTCAATTTGTCGAGTAAACAAATTTTCCTAATCTTTCTGTTCAAGCGCCATCTAC,1.07 RPM ratio (pull-down/input)
4,GATGATTGTTCTCCCAGCTGATGAATTGTTATTGTCGAGTAAACAAATTTTCCTAATCTTTCTGTTCAAGCGCCATCTAC,3.45 RPM ratio (pull-down/input)
5,GATGATTGTTCTCCCAGCTGATGAATTCTGTATTTCGAGTAAACAAATTTTCCTAATCTTTCTGTTCAAGCGCCATCTAC,1.18 RPM ratio (pull-down/input)
6,GATGATTGTTCTCCCAGCTGATGAATTGAGTGTATCGAGTAAACAAATTTTCCTAATCTTTCTGTTCAAGCGCCATCTAC,1.16 RPM ratio (pull-down/input)
7,GATGATTGTTCTCCCAGCTGATGAATTAAACAAATCGAGTAAACAAATTTTCCTAATCTTTCTGTTCAAGCGCCATCTAC,2.02 RPM ratio (pull-down/input)
8,GATGATTGTTCTCCCAGCTGATGAATTTCCTACCTCGAGTAAACAAATTTTCCTAATCTTTCTGTTCAAGCGCCATCTAC,0.823 RPM ratio (pull-down/input)
9,GATGATTGTTCTCCCAGCTGATGAATTGCAGCAATCGAGTAAACAAATTTTCCTAATCTTTCTGTTCAAGCGCCATCTAC,1.33 RPM ratio (pull-down/input)
10,GATGATTGTTCTCCCAGCTGATGAATTCCTTTTATCGAGTAAACAAATTTTCCTAATCTTTCTGTTCAAGCGCCATCTAC,0.896 RPM ratio (pull-down/input)
11,GATGATTGTTCTCCCAGCTGATGAATTTGGTGTTTCGAGTAAACAAATTTTCCTAATCTTTCTGTTCAAGCGCCATCTAC,1.12 RPM ratio (pull-down/input)
12,GATGATTGTTCTCCCAGCTGATGAATTGCTTTGTTCGAGTAAACAAATTTTCCTAATCTTTCTGTTCAAGCGCCATCTAC,1.11 RPM ratio (pull-down/input)
13,GATGATTGTTCTCCCAGCTGATGAATTGTTCCGATCGAGTAAACAAATTTTCCTAATCTTTCTGTTCAAGCGCCATCTAC,1.04 RPM ratio (pull-down/input)
14,GATGATTGTTCTCCCAGCTGATGAATTGGCTAAGTCGAGTAAACAAATTTTCCTAATCTTTCTGTTCAAGCGCCATCTAC,0.879 RPM ratio (pull-down/input)
15,GATGATTGTTCTCCCAGCTGATGAATTTGGGTCTTCGAGTAAACAAATTTTCCTAATCTTTCTGTTCAAGCGCCATCTAC,0.904 RPM ratio (pull-down/input)
16,GATGATTGTTCTCCCAGCTGATGAATTCTATTGATCGAGTAAACAAATTTTCCTAATCTTTCTGTTCAAGCGCCATCTAC,2.09 RPM ratio (pull-down/input)
17,GATGATTGTTCTCCCAGCTGATGAATTAAAAACATCGAGTAAACAAATTTTCCTAATCTTTCTGTTCAAGCGCCATCTAC,2.08 RPM ratio (pull-down/input)
18,GATGATTGTTCTCCCAGCTGATGAATTTCTAATATCGAGTAAACAAATTTTCCTAATCTTTCTGTTCAAGCGCCATCTAC,1.09 RPM ratio (pull-down/input)
19,GATGATTGTTCTCCCAGCTGATGAATTTCGCATGTCGAGTAAACAAATTTTCCTAATCTTTCTGTTCAAGCGCCATCTAC,0.944 RPM ratio (pull-down/input)
20,GATGATTGTTCTCCCAGCTGATGAATTTATCTGATCGAGTAAACAAATTTTCCTAATCTTTCTGTTCAAGCGCCATCTAC,1.07 RPM ratio (pull-down/input)
21,GATGATTGTTCTCCCAGCTGATGAATTTTTTACATCGAGTAAACAAATTTTCCTAATCTTTCTGTTCAAGCGCCATCTAC,0.953 RPM ratio (pull-down/input)
22,GATGATTGTTCTCCCAGCTGATGAATTTTGGCGATCGAGTAAACAAATTTTCCTAATCTTTCTGTTCAAGCGCCATCTAC,0.955 RPM ratio (pull-down/input)

row,Sequence,binding signal
1,GATGATTGTTCTCCCAGCTGATGAATTTATATTATCGAGTAAACAAATTTTCCTAATCTTTCTGTTCAAGCGCCATCTAC,2.04 RPM ratio (pull-down/input)
2,GATGATTGTTCTCCCAGCTGATGAATTATCTATATCGAGTAAACAAATTTTCCTAATCTTTCTGTTCAAGCGCCATCTAC,1.14 RPM ratio (pull-down/input)
3,GATGATTGTTCTCCCAGCTGATGAATTTGTGTCATCGAGTAAACAAATTTTCCTAATCTTTCTGTTCAAGCGCCATCTAC,1.48 RPM ratio (pull-down/input)
4,GATGATTGTTCTCCCAGCTGATGAATTGTGTGTGTCGAGTAAACAAATTTTCCTAATCTTTCTGTTCAAGCGCCATCTAC,1.52 RPM ratio (pull-down/input)
5,GATGATTGTTCTCCCAGCTGATGAATTAGACTGATCGAGTAAACAAATTTTCCTAATCTTTCTGTTCAAGCGCCATCTAC,0.851 RPM ratio (pull-down/input)
6,GATGATTGTTCTCCCAGCTGATGAATTTGAGCTTTCGAGTAAACAAATTTTCCTAATCTTTCTGTTCAAGCGCCATCTAC,0.854 RPM ratio (pull-down/input)
7,GATGATTGTTCTCCCAGCTGATGAATTTTTTGCCTCGAGTAAACAAATTTTCCTAATCTTTCTGTTCAAGCGCCATCTAC,0.956 RPM ratio (pull-down/input)
8,GATGATTGTTCTCCCAGCTGATGAATTTCTGTCCTCGAGTAAACAAATTTTCCTAATCTTTCTGTTCAAGCGCCATCTAC,0.915 RPM ratio (pull-down/input)
9,GATGATTGTTCTCCCAGCTGATGAATTTGTTTTGTCGAGTAAACAAATTTTCCTAATCTTTCTGTTCAAGCGCCATCTAC,2.33 RPM ratio (pull-down/input)
10,GATGATTGTTCTCCCAGCTGATGAATTATTGTAATCGAGTAAACAAATTTTCCTAATCTTTCTGTTCAAGCGCCATCTAC,1.91 RPM ratio (pull-down/input)
11,GATGATTGTTCTCCCAGCTGATGAATTTTGTTATTCGAGTAAACAAATTTTCCTAATCTTTCTGTTCAAGCGCCATCTAC,2.37 RPM ratio (pull-down/input)
12,GATGATTGTTCTCCCAGCTGATGAATTGTTGTCATCGAGTAAACAAATTTTCCTAATCTTTCTGTTCAAGCGCCATCTAC,2.36 RPM ratio (pull-down/input)
13,GATGATTGTTCTCCCAGCTGATGAATTTACCTCCTCGAGTAAACAAATTTTCCTAATCTTTCTGTTCAAGCGCCATCTAC,1.07 RPM ratio (pull-down/input)
14,GATGATTGTTCTCCCAGCTGATGAATTTGGGATGTCGAGTAAACAAATTTTCCTAATCTTTCTGTTCAAGCGCCATCTAC,0.922 RPM ratio (pull-down/input)
15,GATGATTGTTCTCCCAGCTGATGAATTCATTGCATCGAGTAAACAAATTTTCCTAATCTTTCTGTTCAAGCGCCATCTAC,1.24 RPM ratio (pull-down/input)
16,GATGATTGTTCTCCCAGCTGATGAATTTGATCACTCGAGTAAACAAATTTTCCTAATCTTTCTGTTCAAGCGCCATCTAC,1.02 RPM ratio (pull-down/input)
17,GATGATTGTTCTCCCAGCTGATGAATTTGTTGGGTCGAGTAAACAAATTTTCCTAATCTTTCTGTTCAAGCGCCATCTAC,1.56 RPM ratio (pull-down/input)
18,GATGATTGTTCTCCCAGCTGATGAATTCATAAACTCGAGTAAACAAATTTTCCTAATCTTTCTGTTCAAGCGCCATCTAC,1.07 RPM ratio (pull-down/input)
19,GATGATTGTTCTCCCAGCTGATGAATTATTAGATTCGAGTAAACAAATTTTCCTAATCTTTCTGTTCAAGCGCCATCTAC,1.08 RPM ratio (pull-down/input)
20,GATGATTGTTCTCCCAGCTGATGAATTATTTGCTTCGAGTAAACAAATTTTCCTAATCTTTCTGTTCAAGCGCCATCTAC,1.56 RPM ratio (pull-down/input)

# From publication PMC12820563, “FoxP3 forms a head-to-head dimer in vivo and stabilizes its multimerization on adjacent microsatellites”
